Laboratory results: PubChem BioAssay AID504832 (National Center for Advancing Translational Sciences (NCATS), 2011)
The campaign covered roughly 310,000 compounds. About 18,000 (5.8%) were called active. Another 22% or so got no clear call; they are omitted. The sample holds actives, similar compounds and a random draw of the others, so the mix is not that of the screen. A number with no mark means an inactive call. Calls follow the shape of the dose curve; as a rule, active = well fitted inhibition curve with a large enough effect; inconclusive = small, poorly fitted or top-dose-only effect, or another doubt; inactive = no such curve, though single readings can be large or run the other way.

Experiment: Primary qHTS for delayed death inhibitors of the malarial parasite plastid, 48 hour incubation
Conditions: P. falciparum luciferase growth in erythrocytes; series mostly up to 28.7 µM; activity change, negative = inhibition: at the top concentration
Method in brief: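 Here the parasites carry a stable luciferase gene and grow inside erythrocytes in Albumax-based RPMI medium with compound for one erythrocytic cycle. Activity is scored as loss of luminescent signal.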
% is scaled to controls: 0 for no effect and ±100 for the full control effect; potency is read from the fitted curve at half-maximal effect.

SMILES	activity change, negative = inhibition	Potency
Cc1csc(NC(=O)CSc2nc(=O)n(CCCN(C)C)c3c2CCC3)n1	11.7%	–
COc1cccc(N2C(=O)C3CCCN3C2c2ccc(F)cc2)c1 (centres undefined)	–	10.4 µM (active)
Cn1c(=O)c2c(ncn2CCc2ccccc2)n(C)c1=O	24.3%	–
COc1ccc(-c2csc(Nc3ccc(O)cc3)n2)cc1	-28.2%	–
O=C(Nc1ccc(F)cc1)C1CCCN(S(=O)(=O)c2ccc(-n3cnnn3)cc2)C1 (centres undefined)	1.34%	–
O=C1C(=O)N(CCCO)C(c2ccccc2)/C1=C(\O)c1ccc(Br)cc1 (centres undefined)	-14.6%	–
COc1ccccc1NC1=NC(c2ccc(Cl)cc2)N=C(N)N1 (centres undefined)	–	10.4 µM (active)
COc1ccc(C(=O)OCC(=O)NCCCc2ccccc2)cc1OC	7.29%	–
O=c1ccc2cc(S(=O)(=O)NCCCc3ccccc3)ccc2[nH]1	-2.29%	–
O=C(NCCCO)c1cc2c([nH]c3ccccc32)c(-c2ccc(F)cc2)n1	–	9.28 µM (active)
CCCN(C(=O)c1nc2nccc(C)n2n1)c1c(N)n(Cc2ccccc2)c(=O)[nH]c1=O	-14%	–
CC1C(=O)C(C)C(c2ccc(O)cc2)NC1c1ccc(O)cc1 (centres undefined)	–	6.57 µM (active)
COc1ccccc1OCCNC(=O)CCNC(=O)c1ccccc1Cl	2.48%	–
C=CCn1c(=NC(=O)c2ccc(S(=O)(=O)N3CCCC3)cc2)sc2cc(NC(C)=O)ccc21	–	1.85 µM (active)
CC(=O)c1cccc(NC(=O)CN2C(=O)c3cccnc3Oc3ccc(Cl)cc32)c1	–	13.1 µM (active)
Cc1cc(Cl)c2oc(C(=O)N(C)C(C)c3ccccn3)c(C)c2c1 (centres undefined)	8.93%	–
CC(C)CCNC(=O)c1ccc2c(Cl)c3c(nc2c1)CCC3	50.2%	–
CCCSc1nc2c(c(=O)[nH]c(=O)n2C)n1CCc1ccccc1	5.19%	–
CC1=C(C(=O)NC2CC(C)(C)Cc3c2cnn3-c2ccc(C)cc2)OCCO1 (centres undefined)	-13.1%	–
CC(=O)N1c2ccc(S(=O)(=O)N(C)CC(=O)N(C)Cc3ccccc3)cc2CC1C (centres undefined)	-3.71%	–
CC(=O)Nc1ccc(/C=C/C(=O)c2ccccc2)cc1	48.1%	–
Cc1cc(NC(=O)CSc2nc3cc(Cl)ccc3c(=O)n2Cc2ccco2)no1	13%	–

SMILES	activity change, negative = inhibition	Potency
COc1cccc(C(=O)Nc2ccc(N3CCCC3)cc2)c1	73.1%	–
CCCNC(=O)c1ccc(Cl)c(Cl)c1	27.8%	–
CSc1ncnc2sc(C)c(C)c12	-21.6%	–
O=C(O)[C@@H]1CCCN1c1ncnc2sc3c(c12)CCC3	6.15%	–
Nc1ccccc1Sc1ccc(C(F)(F)F)cc1[N+](=O)[O-]	27.9%	–
COc1cc(NC(=O)CSC(=S)N2CCCC2)c(OC)cc1Cl	-2.77%	–
O=C(NCCCN1CCOCC1)c1cc(-c2ccccc2F)no1	36.9%	–
Cc1cccc(OCC(=O)NC2CC(C)(C)NC(C)(C)C2)c1	9.53%	–
COc1ccc(C(=O)N2CCCN(C)CC2)c(OC)c1	-12.5%	–
Fc1ccc2[nH]c3c(N4CCSCC4)ncnc3c2c1	–	4.65 µM (active)
COc1cccc(/C=C2/SC(=S)N(CC(=O)NC3C=CS(=O)(=O)C3)C2=O)c1 (centres undefined)	19.3%	–
COc1ccccc1CNC(=O)CN1CCC(n2cnc3cc(F)ccc32)CC1	–	10.4 µM (active)
CCC(C(=O)NCc1cccnc1)n1nc(C)c2sc3ccccc3c2c1=O (centres undefined)	9.32%	–
CC(=O)Nc1ccc(NC(=O)COc2ccc(-c3ccccc3)cc2)cc1	4.83%	–
COc1ccccc1CNC(=O)C1CCN(S(C)(=O)=O)CC1	8.41%	–
Cn1ccnc1SCC(=O)Nc1ccc2c(c1)OCCO2	67.6%	–
O=C(Nc1cccc(S(=O)(=O)N2CCCCC2)c1)c1ccc2c(c1)OCO2	11.6%	–
O=C(CN1C(=O)NC2(CCCC2)C1=O)OCCOc1ccc(F)cc1	80.6%	–
CC(C)(C)Nc1nc(-c2ccccn2)nc2ccccc12	–	2.94 µM (active)
Cn1c(SCC(=O)NC2CCCCC2)nnc1-c1ccc(N)cc1	59.1%	–
COc1ccccc1NC(=O)COC(=O)Cc1ccc(S(=O)(=O)N2CCCCC2)s1	11.4%	–
CN(CC(=O)NCCN1CCOCC1)S(=O)(=O)c1ccc(F)cc1	-3.21%	–

SMILES	activity change, negative = inhibition	Potency
Cc1ccc(Cc2nnc(SCC(=O)Nc3ccc(C)cc3C)[nH]c2=O)cc1	10.8%	–
COc1ccc(C2CC(c3ccccc3)=NN2C(=O)c2ccc(Cl)c([N+](=O)[O-])c2)cc1 (centres undefined)	6.73%	–
C/C(=N\NC(N)=S)c1ccncc1	–	3.29 µM (active)
O=C(c1ccc(Cl)c(S(=O)(=O)N2CCCCC2)c1)N1CCCCCC1	11.7%	–
CN1CCN(/N=C/c2c[nH]c3ccccc23)CC1	60.3%	–
O=C(NCc1nnc(SCC(=O)N2CCCCCC2)o1)c1ccc(F)cc1	-11.3%	–
O=C(CCN1C(=O)[C@@H]2Cc3ccccc3CN2C1=O)NCc1ccccc1	8.13%	–
Cc1ccc(N(Cc2ccccc2O)C(=O)c2ccccc2F)cc1	–	9.28 µM (active)
O=C(O)CN1c2cccc3cccc(c23)S1(=O)=O	39.3%	–
COc1ccccc1N1CCC(N2CCN(CC(C)(C)C)C(CCO)C2)CC1 (centres undefined)	-4.92%	–
COc1ccc(N2CCC(N3CCN(C)C(CCO)C3)CC2)cc1 (centres undefined)	10.2%	–
COc1cc(OC)c(C(=O)NCc2ccc3c(c2)OCO3)cc1OC	0.912%	–
CC(=O)c1nn(-c2cccc(C(F)(F)F)c2)c(=O)[nH]c1=O	-16.7%	–
COCCCn1c(SCc2cccc(OC)c2)nc2cc(OC)c(OC)cc2c1=N	–	2.62 µM (active)
CC(C)n1ncc2c(C(=O)NCc3ccccc3CN(C)C)cc(C3CC3)nc21	–	11.7 µM (active)
O=C(NCC1CCCO1)c1ccc(S(=O)(=O)Nc2ccc(F)cc2)cc1 (centres undefined)	6.48%	–
O=C1NC(c2ccccc2)Oc2ccccc21 (centres undefined)	-9%	–
Nc1nc(SCC(=O)Nc2ccc(Cl)cc2C(F)(F)F)n[nH]1	10.1%	–
CCC1C(C#N)=C(SC)NC2=C1C(=O)CC(C)(C)C2 (centres undefined)	-22%	–
O=C(Nc1cccc(Cl)c1)c1cc(S(=O)(=O)N2CCCCC2)c[nH]1	19.9%	–
O=C(NCCN1C(=O)S/C(=C\c2cccnc2)C1=O)c1cccc(OC(F)F)c1	-29.2%	–
COc1ccc(Cl)cc1-n1c(C)cc(C(=O)OCC(=O)N2CC(=O)Nc3ccccc32)c1C	–	5.22 µM (active)

SMILES	activity change, negative = inhibition	Potency
O=C(CC(c1ccccc1)c1cc(Cl)ccc1O)NCCN1CCOCC1 (centres undefined)	47.7%	–
CC1=NN(/C(=N\c2nnc(C)s2)Nc2ccccc2)[C@H](c2ccc(C)cc2)S1	–	8.28 µM (active)
COc1ccc(S(=O)(=O)NCC(c2ccco2)N2CCOCC2)cc1 (centres undefined)	-6.97%	–
COc1ccc(N2C(=O)c3ccccc3NC2c2ccc(OC)c(CN3CCOCC3)c2)cc1 (centres undefined)	46%	–
CC(=O)NCCC(=O)Nc1cc(S(=O)(=O)N2CCCCC2)ccc1Oc1cccc(C)c1	28%	–
CC[C@@H]1Cc2cc(O)ccc2C2=C1c1ccc(O)cc1C[C@H]2CC	–	11.7 µM (active)
CCOC(=O)c1ccc2[nH]c3c(c2c1)CCCC3NC=O (centres undefined)	3.34%	–
CCCN(CC(=O)Nc1ccccc1C)C(=O)c1cc(=O)[nH]c2ccccc12	17.1%	–
Cc1cc(C)cc(C(=O)N(CCc2ccccc2)C2=CC3CCC(C2)N3C)c1 (centres undefined)	–	11.7 µM (active)
CCOc1ccc(S(=O)(=O)Nc2cccc(C(=O)NCC3(N4CCCCC4)CCCCC3)c2)cc1	–	14.7 µM (active)
C=CCNC(=O)COc1coc(CN2CCN(Cc3ccccc3)CC2)cc1=O	10.4%	–
Cc1occc1C(=O)NC1CCCN(Cc2ccc(CC(C)C)cc2)C1 (centres undefined)	-22.7%	–
CC(Oc1ccc(Br)cc1)C(=O)NC1CCCCCC1 (centres undefined)	2.7%	–
CCOC(=O)c1csc(NC(=O)Nc2cccc(OC)c2)n1	77.8%	–
COc1cccc(-c2cc(C(=O)N3CCN(c4ccccc4OC)CC3)no2)c1	-0.672%	–
COC(=O)c1c(NC(=O)C2CC(C)=C(C)CC2C(=O)O)sc2c1CCCCC2 (centres undefined)	1.83%	–
COc1ccc(C(=O)OCC(=O)c2ccc(Cl)s2)c(OC)c1OC	9.16%	–
Cc1ccc(NC(=O)CSc2nnc(CNC(=O)c3ccccc3F)o2)cc1Cl	32%	–
COc1ccc(O)c(C(=O)c2cnc3onc(C(C)C)c3c2)c1	–	2.62 µM (active)
O=S(=O)(Nc1ccccc1)c1ccc(NS(=O)(=O)c2cccs2)cc1	4.5%	–
CCOc1cc(N2CCOCC2)c(OCC)cc1NC(=O)C1=NN(c2cccc(C)c2)C(=O)CC1	10.1%	–
O=C(CNC(=O)c1ccc(Br)o1)Nc1ccccc1	5.96%	–

SMILES	activity change, negative = inhibition	Potency
O=C(NCCO)C(=O)NCC(c1ccc2c(c1)OCO2)N1CCN(c2ccc(F)cc2)CC1 (centres undefined)	14.9%	–
CC(=O)Nc1ccc(NC(=O)CCN2C(=O)C3CC=CCC3C2=O)cc1 (centres undefined)	-5.38%	–
Cc1nnc2n1N=C(c1ccccc1)CS2	1.87% [at 0.00184 µM]	–
CC(C)(C)c1ccccc1NC(=O)CN1C(=O)NC2(CCCC2)C1=O	-0.115%	–
CCOCc1nnc(NC(=O)CCS(=O)(=O)Cc2ccccc2)s1	-15.8%	–
Cc1cc([N+](=O)[O-])ccc1NC1CCCC1	1.67%	–
COc1ccc(-c2nn(-c3ccccc3)cc2CN2CCCO2)c(F)c1	0.912%	–
CCOc1ccc(-c2nnc(-c3ccco3)o2)cc1	-31.2%	–
C[n+]1ccc(/C=C/c2c[nH]c3ccccc23)cc1	–	0.738 µM (active)
O=C(Cc1ccccc1)Nc1cccc(NC(=O)c2ccccc2)c1	312%	–
C=CCOc1ccc(/C=C2/C(=O)ON=C2C)cc1OCC	24.4%	–
CC1(C)Cc2c(sc(NC(=O)C(=O)N3CCOCC3)c2C#N)CO1	4.9%	–
CC(NCC(=O)Nc1ccccc1C(=O)NC1CC1)c1ccccc1Cl (centres undefined)	–	9.28 µM (active)
O=C(CCCCCn1c(=O)[nH]c2ccccc2c1=O)NCCc1c[nH]c2ccccc12	–	8.28 µM (active)
COc1ccc(Cl)cc1NC(=O)CNc1ccccc1F	-15.1%	–
CSc1nc(N)c(C#N)c(-c2ccccc2Cl)c1C#N	3.07%	–
COc1ccc(C(=O)NC2CCN(C(=S)Nc3ccccc3)CC2)cc1	-12.9%	–
COC(=O)c1cc(CNC(=O)CC(C)c2ccccc2)ccc1OC (centres undefined)	6.94%	–
O=c1ccc(-c2ccc(S(=O)(=O)Nc3ccccc3)o2)n[nH]1	18.2%	–
CCNC(=O)N1CCN(S(=O)(=O)c2ccc3c(c2)OCCCO3)CC1	1.67%	–
Cc1cc(C)n(CCNS(=O)(=O)c2ccc(Cl)cc2)n1	-7.98%	–
